Out of some 1,500 compounds screened, about 460 (31%) were called active. Only a sample is shown. Potency and affinity values are given separately. A number with no mark means an inactive call.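 The calls were made as follows: active = viability at or below 80% at any tested concentration, marking the compound as toxic; inactive = the rest.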
Experiment: viability loss in THP-1 monocytes – THP-1 cells, cytotoxicity control for Vif-APOBEC3G degradation inhibitor project, dose response (AID 1117359)
Conditions: THP-1 viability, CellTiter-Glo luminescence, 72 h; series mostly up to 40 µM; viability: at the top concentration

First: CSc1nc(N2CCOCC2)c2c3c(sc2n1)CCC3
Second: CCOc1cc(N2CCOCC2)c(OCC)cc1NC(=O)CSc1ncn[nH]1
The “viability” value of the first is lower: 89% for the first, 91.4% for the second.

Going from Cc1nn(CC(=O)Nc2ccccn2)c(C)c1Br to Cc1cc(NC(=O)C2CCCC2)n(-c2nc3ccccc3[nH]2)n1, the “viability” value rises from 100% to 108%.

Compared with CC(=O)c1ccc(N2CCN(C(=O)c3ccc4c(c3)OCO4)CC2)cc1, O=C(CSc1nc2cc([N+](=O)[O-])ccc2n1-c1ccccc1)NCc1ccc2c(c1)OCO2 is lower in “viability” value: 86.4% for the first, 85.6% for the second.

Going from CCOc1ccc(S(=O)(=O)N2CC(=O)Nc3ccccc32)cc1C#N to COc1ccc(N(CC(=O)NCc2ccccc2C)S(=O)(=O)c2ccc(C)cc2)cc1OC, the “viability” value rises from 89.5% to 90%.

First: O=C(N/N=C/C=C/c1ccco1)c1cccs1
Second: COc1ccccc1NC(=O)CN(Cc1ccco1)C(=O)c1cccs1
The “viability” value of the first is higher: 97.2% for the first, 93.6% for the second.

Going from COCCCN1C(=O)N(c2ccc(F)cc2)C(=O)C1CC(=O)Nc1ccc(OC)cc1 (centres undefined) to Cc1ccc(S(=O)(=O)OCC(=O)Nc2ccc(C(=O)O)c(O)c2)cc1, the “viability” value rises from 91.6% to 91.7%.

First: CC(C)CCN1CCN(Cc2cccn2-c2cccnc2)CC1CCO (centres undefined)
Second: CC1(C)Cc2c(cnn2-c2ccccc2)C(NC(=O)CCCN2CCCCC2=O)C1 (centres undefined)
The “viability” value of the first is lower: 90.9% for the first, 91.8% for the second.

Going from NS(=O)(=O)c1ccc(NC(=O)COC(=O)c2cc(Cl)ccc2[N+](=O)[O-])cc1 to CCN(c1ccc(NC(=O)COC(=O)c2ccc([N+](=O)[O-])o2)cc1)C(C)C, the “viability” value falls from 114% to 94.4%.

Compared with CSc1ccc(/C=N/n2c(C3CCCCC3)n[nH]c2=S)cc1, CCc1ccc(-c2nc(SCC(=O)NC3CCS(=O)(=O)C3)n[nH]2)cc1 (centres undefined) is lower in “viability” value: 83.4% for the first, 82.9% for the second.

Compared with NS(=O)(=O)c1ccc(N=Nc2ccc(=O)[nH]c2O)cc1, OC(c1ccc(Cl)cc1)C(O)c1nc2ccccc2[nH]1 (centres undefined) is lower in “viability” value: 107% for the first, 83.6% for the second.

Going from O=C(O)c1cccc2c1Oc1ccccc1S2(=O)=O to O=C(CSc1ncnc2ccccc12)Nc1cccc(S(=O)(=O)N2CCOCC2)c1, the “viability” value falls from 106% to 98.2%.

Compared with CC(C)(C)CN1CCNC(=O)C1CC(=O)NCCc1ccccc1C(F)(F)F (centres undefined), CCc1cccc(CC)c1-n1c(SCC(=O)N2CCCc3ccccc32)nc(O)cc1=O is higher in “viability” value: 86.3% for the first, 105% for the second.

First: CCCCC1=CC2=CC(=O)C(C)(OC(=O)C3CCCC3)C(=O)C2=CO1 (centres undefined)
Second: Cc1cccc(OCc2nc(C)cc(=O)[nH]2)c1
The “viability” value of the first is higher: 106% for the first, 86.8% for the second.

Compared with COc1ccc(NC(=O)c2cc(-c3ccco3)nc3ccccc23)cc1S(=O)(=O)N1CCOCC1, O=C(CCCCCCC(=O)NCc1ccccc1)NCc1ccccc1 is lower in “viability” value: 95.4% for the first, 83.7% for the second.

For CC(C)(CS(=O)(=O)[O-])NC(=O)CC[N+](C)(C)CCO, the outcome was “inactive”.

Reference: PubChem BioAssay AID1117359 (Southern Research Institute, 2015)
